Bioassay records (PubChem)
TPT1 inhibitor = inhibitors of Candida albicans tRNA 2'-phosphotransferase TPT1; recombinant caTPT1, FP RNA substrate dephosphorylation; inhibition, % at 5 µM; 0.81% of 300,000 active;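 active means inhibition above the mean of all tested compounds plus 3 SD, set per screening campaign, cut at about 24% in these data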
PHOSPHO1 block = PHOSPHO1 (human) inhibition; Q8TCT1; recombinant PHOSPHO1, absorbance phosphatase assay; inhibition, % at 13.3 µM; 1.1% of 290,000 active; AID 1565; in the data active means inhibition above about 60%
HNF4A DNA FP = change in binding of human HNF4 alpha to DNA. activity change, % at 10 µM. P41235. AID 1224865. 0.3% of 360,000 active. HNF4a-FITC DNA binding, fluorescence polarization, 1 h; in the data active means activity change above about 30%, passing the limit was not always enough
Target sequence (P41235 whole entry, looked up): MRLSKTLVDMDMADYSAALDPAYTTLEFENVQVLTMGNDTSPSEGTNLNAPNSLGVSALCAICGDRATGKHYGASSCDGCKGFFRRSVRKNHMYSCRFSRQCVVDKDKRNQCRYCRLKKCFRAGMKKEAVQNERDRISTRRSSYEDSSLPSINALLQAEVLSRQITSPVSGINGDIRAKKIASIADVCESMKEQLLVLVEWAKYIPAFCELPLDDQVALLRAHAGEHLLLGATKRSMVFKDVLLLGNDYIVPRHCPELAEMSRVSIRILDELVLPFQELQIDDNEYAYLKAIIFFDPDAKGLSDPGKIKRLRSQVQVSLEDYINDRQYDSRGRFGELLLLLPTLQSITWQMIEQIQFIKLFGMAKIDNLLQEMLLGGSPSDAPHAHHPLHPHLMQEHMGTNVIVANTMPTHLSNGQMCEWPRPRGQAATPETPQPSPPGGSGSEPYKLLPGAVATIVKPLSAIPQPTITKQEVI
CTSL1 counter = counter-screen for PFM18AAP inhibitors: inhibitors of F. hepatica cathepsin L1; recombinant F. hepatica cathepsin L1, Z-Leu-Arg-MCA fluorescence; inhibition, % at 5.96 µM; 0.49% of 300,000 active; AID 1906;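 active means inhibition above the mean of all tested compounds plus 3 SD, set per screening campaign, cut at about 17% in these data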
Rpn11 block = inhibitors of human proteasome Rpn11 | O00487 | human 26S proteasome, Ub4-pepOG fluorescence polarization; 20S core pre-blocked with epoxomicin | inhibition, % at 20 µM | 0.59% of 360,000 active | AID 588493;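 active means inhibition at 20 µM, scaled to each plate's controls, above about 33%, limit read from the data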
NRP1-CendR mod = NRP-1/CendR interaction modulation. inhibition, % at 25 µM. O14786. 0.85% of 360,000 active. AID 602438. FAM-RPARPAR peptide binding to NRP-1, fluorescence polarization;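 active means inhibition or corrected inhibition above about 18%, plus a signal ratio from 0.5 to 1.5, limit read from the data, passing the limit was not always enough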
Numbers stand for hits. An excerpt weighted towards active compounds, which were near 3.3% of everything screened.

CC(O)c1n(C)c(Cl)c[n+]1C (centres undefined) was read as TPT1 inhibitor inactive, PHOSPHO1 block 79, HNF4A DNA FP inactive, CTSL1 counter inactive, Rpn11 block inactive and NRP1-CendR mod inactive.
`Cc1ccc(Cl)cc1Nc1nc(-c2sc(NC(=O)c3ccco3)nc2C)cs1` gave TPT1 inhibitor inactive, PHOSPHO1 block inactive, HNF4A DNA FP inactive, CTSL1 counter inactive, Rpn11 block inactive and NRP1-CendR mod inactive.
`COc1ccc(-c2ccc(CCC(=O)O)n2CC(C)C)cc1` gave TPT1 inhibitor inactive, PHOSPHO1 block inactive, HNF4A DNA FP inactive, CTSL1 counter inactive, Rpn11 block inactive and NRP1-CendR mod inactive.
`COc1cccc(/C=C2\SC(=S)N(C(Cc3ccccc3)C(=O)O)C2=O)c1` (centres undefined) gave TPT1 inhibitor inactive, PHOSPHO1 block inactive, HNF4A DNA FP 54.4, CTSL1 counter inactive, Rpn11 block inactive and NRP1-CendR mod inactive.
C=CCn1c(/N=C/c2ccc(OC)cc2)nc2ccccc21 was read as TPT1 inhibitor inactive, HNF4A DNA FP inactive, CTSL1 counter inactive, Rpn11 block inactive and NRP1-CendR mod inactive.
For COCCN(C(=O)c1ccc(-c2ccc([N+](=O)[O-])cc2)o1)c1c(N)n(CC(C)C)c(=O)[nH]c1=O the results were HNF4A DNA FP inactive, Rpn11 block inactive and NRP1-CendR mod inactive.
`O=C(NCc1ccccc1)c1ccccc1C(=O)c1ncc[nH]1` gave TPT1 inhibitor inactive, PHOSPHO1 block inactive, HNF4A DNA FP inactive, CTSL1 counter inactive, Rpn11 block inactive and NRP1-CendR mod 27.
Screening Cc1ccc([N+](=O)[O-])c(-c2n[nH]c(=S)n2-c2cccc(Cl)c2)c1 returned TPT1 inhibitor inactive, PHOSPHO1 block 88.2, HNF4A DNA FP inactive, CTSL1 counter inactive, Rpn11 block inactive and NRP1-CendR mod inactive.
CN1CCN(c2cc(N3CCN(C(=O)c4ccco4)CC3)c3c4c(onc24)-c2ccccc2C3=O)CC1 was read as TPT1 inhibitor inactive, PHOSPHO1 block inactive, HNF4A DNA FP inactive, CTSL1 counter inactive and NRP1-CendR mod inactive.
Cc1cccc(-n2c(CCn3nc(C)c([N+](=O)[O-])c3C)n[nH]c2=S)c1 was read as TPT1 inhibitor inactive, PHOSPHO1 block 96.9, HNF4A DNA FP inactive, CTSL1 counter inactive, Rpn11 block inactive and NRP1-CendR mod inactive.
`COc1cc(NS(=O)(=O)c2ccc(-c3ccc(=O)[nH]n3)o2)cc(OC)c1OC` gave TPT1 inhibitor inactive, PHOSPHO1 block inactive, HNF4A DNA FP inactive, CTSL1 counter inactive, Rpn11 block inactive and NRP1-CendR mod inactive.
`C1C2CC3C1C3C2=NN=C1C2CC3C(C2)C13` gave HNF4A DNA FP inactive, Rpn11 block inactive and NRP1-CendR mod inactive.
Screening O=C(N/N=C/c1cccc(OCc2ccccc2)c1)c1cccs1 returned TPT1 inhibitor inactive, PHOSPHO1 block inactive, HNF4A DNA FP inactive, CTSL1 counter inactive, Rpn11 block inactive and NRP1-CendR mod inactive.
For Cc1cc(=O)oc2cc(OCC(=O)OCC(=O)NC3CC3)ccc12 the results were TPT1 inhibitor inactive, PHOSPHO1 block inactive, HNF4A DNA FP inactive, CTSL1 counter inactive, Rpn11 block inactive and NRP1-CendR mod inactive.
Cn1c(N2CCN(c3ccccn3)CC2)nc2c1c(=O)n(Cc1ccc(Cl)cc1)c(=O)n2C was read as TPT1 inhibitor inactive, PHOSPHO1 block inactive, HNF4A DNA FP inactive, CTSL1 counter inactive, Rpn11 block inactive and NRP1-CendR mod inactive.
`S=c1[nH]nc(COc2ccc(Cl)cc2)n1C1CCCCC1` gave TPT1 inhibitor inactive, PHOSPHO1 block inactive, HNF4A DNA FP inactive, CTSL1 counter inactive, Rpn11 block inactive and NRP1-CendR mod inactive.
COc1ccc(C(=O)C(OC(=O)CNC(=O)c2ccco2)c2ccccc2)cc1 (centres undefined) was read as TPT1 inhibitor inactive, PHOSPHO1 block inactive, HNF4A DNA FP inactive, CTSL1 counter 33.2, Rpn11 block inactive and NRP1-CendR mod inactive.
For COCCN(C(=O)c1ccc(C)c(S(=O)(=O)N2CCOCC2)c1)c1c(N)n(CC(C)C)c(=O)[nH]c1=O the results were HNF4A DNA FP inactive, Rpn11 block inactive and NRP1-CendR mod 29.
Screening O=C(Nn1c(O)c(C=C2N=c3ccccc3=N2)sc1=S)c1cccc(Cl)c1 returned TPT1 inhibitor inactive, PHOSPHO1 block 86, HNF4A DNA FP inactive, CTSL1 counter inactive, Rpn11 block inactive and NRP1-CendR mod inactive.
For COc1ccc(Nc2nc(N)nc(CSc3nc(C)cc(C)n3)n2)cc1 the results were TPT1 inhibitor inactive, PHOSPHO1 block 60.1, HNF4A DNA FP inactive, CTSL1 counter inactive, Rpn11 block inactive and NRP1-CendR mod inactive.
For Cc1cccc(NC(=O)CCN2C(=O)C3C4C=CC(C4)C3C2=O)c1 (centres undefined) the results were TPT1 inhibitor inactive, PHOSPHO1 block inactive, HNF4A DNA FP inactive, CTSL1 counter inactive, Rpn11 block inactive and NRP1-CendR mod inactive.
`CN(C)c1ccc(/C=C/C(O)=C2/C(=O)N(C)C3(C)CC2c2ccccc2O3)cc1` (centres undefined) gave TPT1 inhibitor 188, PHOSPHO1 block inactive and CTSL1 counter inactive.
For Cc1oc(-c2ccc(Cl)cc2)nc1CSCC(=O)NC1CCN(Cc2ccccc2)CC1 the results were TPT1 inhibitor inactive, PHOSPHO1 block inactive, HNF4A DNA FP inactive, CTSL1 counter inactive, Rpn11 block inactive and NRP1-CendR mod inactive.
For O=C1c2ccccc2S(=O)(=O)c2cc(C(=O)N3CCN(c4ccc(Cl)cn4)CC3)ccc21 the results were TPT1 inhibitor inactive, HNF4A DNA FP inactive, CTSL1 counter 16.7, Rpn11 block inactive and NRP1-CendR mod inactive.
`COc1ccc(-c2nc3c(c(=O)[nH]c(=O)n3Cc3ccccc3)n2CCO)cc1` gave TPT1 inhibitor inactive, PHOSPHO1 block inactive, HNF4A DNA FP inactive, CTSL1 counter inactive, Rpn11 block inactive and NRP1-CendR mod inactive.
Screening COc1ccc(C(=O)/C=C/N(C)C)cc1OC returned TPT1 inhibitor inactive, PHOSPHO1 block inactive, HNF4A DNA FP inactive, CTSL1 counter inactive, Rpn11 block inactive and NRP1-CendR mod inactive.
`COc1ccc(C(=O)Nc2ccccc2C(=O)Nc2ccc(C(=O)O)cc2)cc1` gave TPT1 inhibitor inactive, PHOSPHO1 block inactive, HNF4A DNA FP inactive, CTSL1 counter inactive, Rpn11 block inactive and NRP1-CendR mod inactive.
For CCCCOc1nc(N2CCOCC2)nc(C)c1[N+](=O)[O-] the results were TPT1 inhibitor inactive, PHOSPHO1 block inactive, HNF4A DNA FP inactive, CTSL1 counter 18, Rpn11 block inactive and NRP1-CendR mod inactive.
CN1/C(=C/C=C/c2n(C)c3cc([N+](=O)[O-])c([N+](=O)[O-])cc3[n+]2C)C(C)(C)c2ccccc21 was read as HNF4A DNA FP 95, Rpn11 block inactive and NRP1-CendR mod inactive.
For COc1cccc2cc(C(C)N(CCCN3CCOCC3)C(=S)Nc3c(C)cccc3C)oc12 (centres undefined) the results were TPT1 inhibitor inactive, PHOSPHO1 block inactive, HNF4A DNA FP inactive, CTSL1 counter inactive, Rpn11 block inactive and NRP1-CendR mod inactive.
For COc1ccc(C(=O)Nc2ccccc2C(=O)Nc2ccncc2)cc1 the results were TPT1 inhibitor inactive, PHOSPHO1 block 63, HNF4A DNA FP inactive, CTSL1 counter inactive, Rpn11 block inactive and NRP1-CendR mod inactive.
